Reference: PubChem BioAssay AID1569 (National Center for Advancing Translational Sciences (NCATS), 2009)
Results filed as inconclusive are left out. Active and inactive are the calls of the source. The call rests on the fitted dose curve; in most records, active means well fitted inhibition curve with a large enough effect; inconclusive means small, poorly fitted or top-dose-only effect, or effect the other way, or another doubt; inactive means no such curve, though single readings can be large or run the other way.

Assay: Confirmation Concentration-Response Assay for lipid storage modulators; further: nearly all actives have a fitted effect of over 80% in size
Conditions: Drosophila S3 cells, lipid droplet BODIPY/CellTracker ratio, 18-24 h; series mostly up to 46.1 µM; activity change, negative = inhibition: at the top concentration
Source text: NIH Molecular Libraries Probe Production Centers Network [MLPCN] NIH Chemical Genomics Center [NCGC] MLPCN Grant: 1 R03 MH085686-01 Assay Submitter (PI): Beller, Mathias; Max-Planck-Institut fur Biophysikalische Chemie NCGC Assay Overview: Storing lipids as a reservoir for energy or the anabolism of elementary metabolites is a common feature of probably all cells and is conserved from bacteria to humans. The universal cellular lipid storage organelle is the so-called lipid storage droplet (LD). Although ubiquitous, LDs share a simple structure composed of a hydrophobic core that harbors the storage lipids, which is shielded by a droplet-specific phospholipid monolayer to which proteins are attached. The current model of LD biogenesis involves an incorporation of the lipid core into the membrane leaflets of the endoplasmic reticulum (ER) followed by a subsequent budding-like maturation of a LD, which ultimately pinches off. Once released, LD volume can increase by localized lipogenesis or fusion of existing droplets. Storage lipids are re-mobilized enzymatically by lipase activity. Lipase regulation in the adipocyte is heavily studied and involves multiple components including catecholamine signaling, the LD-associated proteins Perilipin and comparative gene identification-58 (CGI-58) and at least two lipases named hormone sensitive lipase (HSL) and adipocyte triglyceride lipase (ATGL). LD regulation outside of the adipocyte is poorly understood and only few components are known. However, there is an urgent need to learn more about ectopic fat depots as mislocalized storage of lipids, for example in the liver or muscle, is an eminent health problem associated with insulin resistance or the metabolic syndrome. We developed a laser-scanning cytometer assay to enable 1,536-well screening and combined the results of the small molecules screen with an RNAi database based on lipid storage. Exo1 identified in the primary screen (AID 1519) and several analogs were measured in the lipid storage assay as 24-point concentration-response curves to confirm potency and SAR.
We dispensed 4 uL of cells at 1.25 x 10^6 cells/mL into LoBase Aurora COC 1,536-well plates (black walled, clear bottom) with a bottle-valve solenoid-based dispenser (Aurora) to obtain 5,000 cells/well. Triacsin C (Sigma-Aldrich T-4540), an inhibitor of long-chain fatty acyl CoA synthetase that blocks synthesis of triglycerides, was used as a positive control for lipid under-storage. A total of 23 nL of compound solution of different concentrations were transferred to the assay plates using a Kalypsys pin tool equipped with a 1,536-pin array containing 10-nL slotted pins (FP1S10, 0.457-mm diameter, 50.8 mm long; V&P Scientific). One microliter of oleic acid (400 uM) was added, and the plate was lidded with stainless steel rubber gasket lined lids containing pinholes. After 18-24 h incubation at 24 degree Celsius and 95% humidity, 4 uL of the dyes BODIPY 493/503 (Molecular Probes) and the Cell Tracker Red CMTPX dye (Molecular Probes) were added to the wells to stain lipid droplets and enumerate cell number, respectively. Fluorescence was detected by excitation of the fluorophores with a 488-nm laser on an Acumen Explorer (TTP Lab Tech). The total intensity in channel 1 (500-530 nm) reflected lipid droplet accumulation. Cells were detected using channel 3 (575- 640 nm) with 5-um width and 100-um depth filters. The ratio of the total intensity in PMT channel 1 over total intensity of channel 3 was also calculated. Percent activity was computed relative to an internal control (100% inhibited lipid droplet deposition due to the presence of 20 uM Triacsin C), which was added to 32 wells/plate.
Potency means the concentration at half of the fitted maximal effect.

| Compound | Potency | activity change, negative = inhibition |
| --- | --- | --- |
| CCC(C)(C)NC(=O)C(c1cccn1C)N(Cc1ccc(OC)cc1)C(=O)Cn1nnc2ccccc21 (stereo not given) | 2500 nM (active) | – |
| CCOc1ccc(CCNC(=O)COC(=O)CCc2cc(OC)c(OC)c(OC)c2)cc1OCC | – | -28% (inactive) |
| CCOC(=O)C1(Cc2ccc(Cl)cc2)CCN(C(C)Cc2ccc(O)c(OC)c2)CC1 (stereo not given) | 11200 nM (active) | – |
| Cc1cc(C(=O)NC2CCCc3c2cnn3-c2ccccc2F)nc(C)n1 (stereo not given) | 1410 nM (active) | – |
| C[C@@H]1NS(=O)(=O)[C@H]2C[C@@H]3C=C[C@]2(O3)[C@H]1OC(=O)c1ccccc1Br | – | 12.1% (inactive) |
| CCOC(=O)c1cc2c(ccn2-c2ccc(F)cc2)n1CC(=O)NC(C)(C)C | 1410 nM (active) | – |
| CC(Oc1ccc2oc3ccccc3c2c1)C(=O)NC12CC3CC(CC(C3)C1)C2 (stereo not given) | 705 nM (active) | – |
| Nc1c(C(=O)Nc2ccc(S(=O)(=O)N3CCCC3)cc2)sc2nc3ccc(OC(F)(F)F)cc3cc12 | 8880 nM (active) | – |
| CCCCCCCCCC[n+]1cccc2c3ccccc3ccc21 | 1770 nM (active) | – |
| Cn1nc(CC(=O)Nc2ccc(N3CCN(C(=O)OC(C)(C)C)CC3)cc2)c2ccccc2c1=O | 1770 nM (active) | – |
| CSCC(=O)NC1CCCc2c1cnn2-c1cc(F)cc(F)c1 (stereo not given) | 2500 nM (active) | – |
| Cc1ccccc1-n1ncc(C(C)NC(=O)c2ccco2)c1C (stereo not given) | 396 nM (active) | – |
| COc1ccc(CCNC(=O)CCC(=O)c2cccs2)cc1OC | – | 30% (inactive) |
| Cc1ccc(NCc2ccc(O)c3ncccc23)cc1 | – | 11% (inactive) |
| COc1ccc(CCNC(=O)Cn2cnc3c(cnn3-c3ccccc3Cl)c2=O)cc1OC | – | -8% (inactive) |
| COc1ccc(CCNC(=O)COc2ccc(S(=O)(=O)NCC(C)C)cc2Cl)cc1OC | – | -18% (inactive) |
| CCOc1ccc(CCNC(=O)CN2CCN(Cc3ccccc3C)C2=O)cc1OCC | – | -49.3% (inactive) |
| CCC(C)N1C(=O)c2ccccc2C1C(=O)NC1CCCCCC1 (stereo not given) | 1990 nM (active) | – |
| COc1ccccc1Nc1nnc(SCC(=O)Nc2nc(-c3ccc(F)cc3)cs2)s1 | 705 nM (active) | – |
| Cc1ccc(NC(=O)CNC(=O)CC23CC4CC(CC(C4)C2)C3)c(O)c1 | 2230 nM (active) | – |

| Compound | Potency | activity change, negative = inhibition |
| --- | --- | --- |
| CCOC(=O)C1CCN(C(=O)C2(NC(=O)Nc3cccc(F)c3)CCCCC2)CC1 | 3970 nM (active) | – |
| COc1ccc(/C=C(\NC(=O)c2cccs2)C(=O)Nc2ccccc2C)cc1OC | 177 nM (active) | – |
| CCCCNc1cc(C)nc(NCc2ccccc2)n1 | 7910 nM (active) | – |
| Cc1ccc(S(=O)(=O)NCCC2=CCCCC2)cc1C(N)=O | 22300 nM (active) | – |
| CCOc1ccc(CCNC(=O)COC(=O)/C=C/c2ccc(OCC#N)c(OC)c2)cc1OCC | 3150 nM (active) | – |
| COc1ccc(CCNC(=O)CCCn2nc(C)n3ccnc3c2=O)cc1OC | – | 6% (inactive) |
| COc1ccc(CCNC(=O)CCCCCNc2nc(=S)[nH]c3ccccc23)cc1OC | 2500 nM (active) | – |
| O=C(Nc1ccc(N2CCOCC2)cc1N1CCOCC1)c1ccc(Br)cc1 | – | 0% (inactive) |
| CN(Cc1cccc(F)c1)C(=O)c1ccc2c(=O)n3c(nc2c1)CCC3 | – | -8.33% (inactive) |
| CC1CCCN(C2=C(NS(=O)(=O)c3ccc(Br)cc3)C(=O)c3ccccc3C2=O)C1 (stereo not given) | 2500 nM (active) | – |
| COc1ccc(CCNC(=O)CSC2=NS(=O)(=O)c3ccccc3N2)cc1OC | – | 8% (inactive) |
| CCCCCCCCCCCCCCCCn1cc[n+](C)c1 | 3150 nM (active) | – |
| Cc1cc(Nc2ccccc2)nc(NCc2ccccc2)n1 | 11200 nM (active) | – |
| Cc1ccc(C(=O)NC2CCCc3c2cnn3-c2ccc(F)cc2F)cn1 (stereo not given) | 3970 nM (active) | – |
| O=C(O[C@H]1[C@H](Cc2ccccc2)NS(=O)(=O)[C@H]2C[C@@H]3C=C[C@]12O3)c1ccc([N+](=O)[O-])cc1 | 28100 nM (active) | – |
| Cn1cc(CNCc2ccc(OC(F)(F)F)cc2)c(-c2ccc3c(c2)OCCO3)n1 | 6280 nM (active) | – |
| CCOc1ccc(CCNC(=O)c2cc3sccc3n2CC)cc1OCC | 199 nM (active) | – |
| CCc1cccc2cc3c(N)c(C(=O)Nc4ccc(S(=O)(=O)N5CCCC5)cc4)sc3nc12 | 9960 nM (active) | – |
| CCOc1ccc(CCNC(=O)COC(=O)c2cccs2)cc1OCC | 3150 nM (active) | – |
| O=C(COC(=O)c1ccc(CO)cc1)NCc1cccs1 | – | 16.4% (inactive) |
